Screening data (PubChem BioAssay)
A549 viability: Nrf2 qHTS screen for inhibitors: counterscreen for cytotoxicity. A549 ARE-Fluc cells, CellTiter-Fluor viability, 18-24 h. Potency, µM (series often up to 46 µM), for the others: at the highest dose activity change, negative = cytotoxicity, actives largely listed as inhibitors. hit rate 0.16% among 390,000; also: potency is read from the fitted curve at half-maximal effect
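A549 ARE-Fluc cells in 5% FBS OPTI-MEM, 5000 cells/well, rested 2 h then exposed to compounds in concentration-response for 18-24 h at 37 °C. Viability by CellTiter-Fluor fluorescence (Ex 405/Em 525) after 30 min; luciferase luminescence (BugLite, 15 min, RT) read afterwards.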
KB-3-1 cytotox: qHTS assay for MDR1-selective chemotherapeutics: Primary screen using the parental adenocarcinoma cell KB-3-1. KB-3-1 viability, CellTiter-Glo ATP luminescence, 72 h. Potency, µM (titrated, usually from 46.1 µM), usual class: cytotoxic. hit rate 1.4% among 400,000; also: potency is read from the fitted curve at half-maximal effect; nearly all actives have a fitted effect of over 60% in size
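Parental KB-3-1 viability, qHTS format: 72 h compound exposure, 37 °C; CellTiter-Glo; media-only wells and DMSO plates as controls; concentration-effect fits on corrected data.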
Nrf2 inh: Nrf2 qHTS screen for inhibitors | hit rate 2.1% among 360,000 | Potency, µM (doses to about 46 µM), inactives show top-dose activity change, negative = inhibition, usual class: inhibitors | A549 ARE-Fluc reporter, luciferase luminescence, 18-24 h; also: potency is read from the fitted curve at half-maximal effect; nearly all actives have a fitted effect of over 60% in size
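Quantitative HTS in A549 cells stably bearing an antioxidant response element-firefly luciferase construct. Inhibition of Nrf2-driven transcription was scored by luminescence after 18-24 h of compound exposure at 37 °C.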
Giardia kill: Small Molecules that selectively kill Giardia lamblia: qHTS; Giardia lamblia trophozoite viability; activity change, % at 7.66 µM, hits read low; hit rate 0.15% among 340,000; AID 540267, 2011; in the data active = activity change below about -80%; inconclusive = between about -30% and that limit;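 also: parasites exposed to compound for two days anaerobically before the ATP read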
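Trophozoites 100 cells/well + cpd; 48 hrs, 37 deg C, anaerobic. ATPLite 1-Step added, 15-30 min RT, luminescence read (ATP-based viability).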
KB-V1 MDR tox: qHTS assay for MDR1-selective chemotherapeutics: Primary screen using the drug-selected MDR subline cells KB-V1; KB-V1 MDR cells viability, CellTiter-Glo, 72 h; Potency, µM (titrated, usually from 46.1 µM), hits mostly cytotoxic; hit rate 3.4% among 400,000; AID 1347076, 2019; also: potency is read from the fitted curve at half-maximal effect; nearly all actives have a fitted effect of over 60% in size
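Compound-treated KB-V1 multidrug-resistant cells, 72 h, 37 degrees C; viability by CellTiter-Glo. Fitted qHTS curves give the values.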
PI4K2A block: qHTS for small molecular inhibitors of PI4K2A. hit rate 0.13% among 420,000. purified PI4K2A, ADP-Glo luminescence, 1 h; stronger effect = lower value. AID 1346378, 2018. activity change, negative = inhibition, % at 76.9 µM; in the data active = activity change below about -50%; inconclusive = mostly about -30% to -49%;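 also: -100% = wells without enzyme as full effect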
Target sequence (Q9BTU6 whole entry, looked up): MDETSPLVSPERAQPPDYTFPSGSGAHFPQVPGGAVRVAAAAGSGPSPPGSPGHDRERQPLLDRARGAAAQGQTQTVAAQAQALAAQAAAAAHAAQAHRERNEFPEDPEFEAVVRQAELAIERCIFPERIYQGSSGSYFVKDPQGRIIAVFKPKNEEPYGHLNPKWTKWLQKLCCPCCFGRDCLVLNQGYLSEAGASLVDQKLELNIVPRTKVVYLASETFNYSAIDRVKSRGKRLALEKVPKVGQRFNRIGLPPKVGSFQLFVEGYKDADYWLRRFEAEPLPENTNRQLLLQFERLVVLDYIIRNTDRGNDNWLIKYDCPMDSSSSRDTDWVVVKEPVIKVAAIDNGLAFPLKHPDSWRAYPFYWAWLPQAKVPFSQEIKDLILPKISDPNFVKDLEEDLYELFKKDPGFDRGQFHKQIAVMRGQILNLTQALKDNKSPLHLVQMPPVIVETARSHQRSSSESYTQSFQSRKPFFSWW
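In this quantitative HTS, ADP production by PI4K2A was quantified luminescently after 1 h at ambient temperature; 100 microM adenosine served as plate-quality control.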
The depositor's hits bear a star; i = inactive; ? = inconclusive; . = not tested or not shown; ! = repeats disagree. In the library only some 5.7% were active in any assay of this set; here they are far more common. Unless noted, calls follow the shape of the dose curve; as a rule, active = well fitted curve in the direction sought with a large enough effect; inconclusive = small, poorly fitted or top-dose-only effect, or another doubt; inactive = no such curve, though single readings can be large; an effect the other way counts as inactive or inconclusive. Unless noted, % is scaled to controls: 0 for no effect and ±100 for the full control effect.

SMILES	A549 viability	KB-3-1 cytotox	Nrf2 inh	Giardia kill	KB-V1 MDR tox	PI4K2A block
CCc1ccc(CNC(=O)Cc2ccc(NC(=O)C3=C(C)OCCS3)cc2)cc1	?	1.16µM*	?	-7.3	1.16µM*	-3.3
Cc1coc2c1C(=O)C(=O)c1c-2ccc2c1CCCC2(C)C	-28.4%	6.51µM*	?	-16.0	7.31µM*	-21.9
O=C(NCCCN1CCOCC1)c1ccc(Sc2ccccc2Cl)c([N+](=O)[O-])c1	-2.8%	?	8.8%	-13.5	13µM*	-2.9
COc1ccc(-c2cc(C)no2)cc1S(=O)(=O)N1CCN(c2cccc(C)c2)C(C)C1 (centres undefined)	-4.8%	11.6µM*	?	27.3	?	-1.6
O=C(Nc1cccc(-c2nn3c(=O)cc(N4CCNCC4)nc3s2)c1)c1ccncc1	-5.1%	.	1.4%	.	.	.
COc1ccc(-n2nnnc2-c2cccc(OC)c2)cc1	-22.1%	1.03µM*	7.2%	5.5	1.16µM*	-5.4
COC(=O)c1c(NC(=O)c2ccco2)sc2c1C(C(=O)OC)CC2 (centres undefined)	8.7%	i	-6.4%	16.5	18.4µM*	-13.7
COc1cccc(/C=N/Nc2nc3ccccc3n3cnnc23)c1	0.0%	i	-7.8%	18.2	i	-7.3
Cc1cnc(NC(=O)c2ccc3c(c2)OCCO3)s1	?	5.8µM*	?	-91.2*	?	-18.3
O=C(O)/C=C/c1ccc2ccccc2c1	.	i	.	.	i	.
c1ccc2c(c1)Nc1ccncc1S2	-20.5%	i	29.1µM*	-1.7	i	-1.6
Cc1nc(C(=O)Nc2ccccc2Cl)cc2c1[nH]c1ccccc12	-5.4%	7.31µM*	-17.8%	7.5	2.91µM*	4.1
Cc1ccc(S(=O)(=O)N2CCc3ccccc3C2)cc1	19.7%	i	-23.4%	-14.3	i	2.8
COc1ccc(-c2nc(CSCC(=O)N3CCN(c4cccc(C)c4C)CC3)c(C)o2)cc1OC	-15.8%	?	.	.	i	-3.2
OCC1OC(Oc2cccc3ccccc23)C(O)C(O)C1O (centres undefined)	0.7%	i	9.3%	-8.4	i	-8.3
CS(=O)(=O)c1ccc(NC(=O)COc2ccccc2C(=O)Nc2ccccc2)cc1	.	i	.	.	i	.
COc1ccc(C2/C=C\CN(C(=O)c3ccc(C)cc3)[C@H](Cc3ccccc3)C(=O)N2Cc2ccc(F)cc2)cc1 (some centres undefined)	-5.5%	11.6µM*	?	-12.6	?	-2.6
O=c1[nH]c2ccccc2nc1-c1nnnn1C1CCCC1	.	i	.	.	i	2.1
COc1ccc(-c2nn3c(-c4cccc(C)c4)nnc3s2)cc1OC	-11.3%	i	?	-6.5	16.4µM*	-0.2
Cc1ccc(CNC(=O)CCn2nc(-c3ccc(Cl)cc3)ccc2=O)cc1	0.0%	i	-1.7%	10.8	23.1µM*	1.0
COc1ccc(N(C(=O)Cc2cccs2)C(C(=O)NC2CCCC2)c2ccncc2)cc1 (centres undefined)	-12.7%	i	?	-5.4	?	-1.5
COc1ccccc1C(=O)COC(=O)c1cc(S(=O)(=O)N2CCCCC2)ccc1N1CCOCC1	-5.0%	i	9.4%	-21.2	i	8.5
COc1ccc(NS(=O)(=O)c2ccc3[nH]c4c(c3c2)CCCCC4)cc1	?	i	16.4µM*	.	i	2.8
Cc1cccc(NC(=S)NC(=O)/C=C/c2ccco2)c1	-7.8%	4.61µM*	?	4.8	5.17µM*	-12.9
